Eya2 phos inh: qHTS Assay for Inhibitors of the Phosphatase Activity of Eya2 | Protein phosphatase EYA2 (Homo sapiens), O00167 | recombinant Eya2, OMFP fluorescence dephosphorylation (OMFP is methylfluorescein phosphate) | Potency, µM (highest dose often 76.9 µM), inactives show at the highest dose activity, negative = inhibition, actives largely listed as inhibitors | 330,000 compounds, 0.006% hits | AID 488837, 2010; also: % is scaled to controls: 0 for no effect and ±100 for the full control effect
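Eya2 protein (added as 0.2 uM solution) was preincubated with compound for 10 min at ambient temperature in 50 mM HEPES pH 7.5, 50 mM NaCl, 5 uM MgCl2, 0.05% BSA, 1 mM DTT. OMFP (added at 50 uM) then reacted 10 min; fluorescence read at 485/525 nm.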
ERG Ets-DNA blk: qHTS for Small Molecule Inhibitors of the ERG Ets/DNA interaction | Transcriptional regulator ERG (Homo sapiens), P11308 | fluorescence polarization, His-ERG Ets domain / labelled DNA | Potency, µM (top dose mostly 76.9 µM), for inactives: at the highest dose FP activity, negative = inhibition, most hits filed as inhibitors | 370,000 compounds, 0.028% hits | AID 624246, 2012; active = well fitted inhibition curve with a large enough effect in the polarisation, with a control signal flat; inconclusive = small, poorly fitted or top-dose-only effect, or effect the other way, or a change in a side signal; inactive = no such curve, though single readings can be large or run the other way; the % refers to the polarisation;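 also: polarization taken with two DNA probes labelled with fluorescein and Texas red; % of control where 0% means no effect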
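His-tagged ERG Ets domain (1 uM in the protein solution; 300mM KCl, 50mM Tris-HCl, 1mM EDTA, 1mM DTT, pH 7.5) received compound, then a probe mix of 5 nM fluorescein-DNA and 100nM Texas-615-DNA. Fluorescence polarization was read for both dyes.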
USP2a inh: qHTS Assay for Inhibitors of Ubiquitin-specific Protease USP2a Using CHOP2 as the Reporter; Ubiquitin carboxyl-terminal hydrolase 2 (Homo sapiens), O75604; Potency, µM (doses to about 38.3 µM), for the others: at the top dose activity change, negative = inhibition, hits mostly inhibitors; USP2 core, Ub-CHOP2 coupled fluorogenic reporter, 485/531; 330,000 compounds, 0.01% hits; AID 463254, 2010;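 also: plate controls were DMSO wells for no effect and full inhibition by NEM control for full effect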
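Cell-free coupled assay: 10nM USP2 core preincubated 30min RT with compound in Tris-HCl pH 8.0/CaCl2/CHAPS buffer, then 25nM Ub-CHOP2 and 25nM reporter substrate; fluorescence (Ex 485/Em 531) read after 60min RT, normalized to NEM inhibition, concentration-response curves fitted.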
RGS4 inh: Inhibitors of Regulator of G Protein Signaling (RGS) 4: qHTS. Potency, µM (highest dose often 114 µM), inactives show at the top dose activity change, negative = inhibition, usual class: inhibitors. Transcreener GDP fluorescence polarization, RGS4-accelerated GTP hydrolysis. AID 504845, 2011. 390,000 compounds, 0.039% hits; also: % is scaled to controls: 0 for no effect and ±100 for the full control effect; nearly all actives have a fitted effect of over 75% in size
Target sequence (P49798 whole entry, looked up): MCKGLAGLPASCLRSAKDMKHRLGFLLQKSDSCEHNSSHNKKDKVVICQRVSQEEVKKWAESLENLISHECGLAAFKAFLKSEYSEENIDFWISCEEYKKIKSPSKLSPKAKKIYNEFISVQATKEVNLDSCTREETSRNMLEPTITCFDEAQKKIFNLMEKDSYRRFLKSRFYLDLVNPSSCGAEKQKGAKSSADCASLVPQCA
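MLSMR compounds (23 nl, pin-transferred) preincubated 10 min at room temperature with a 500nM (2x) first reagent, then RGS4 at 900nM (2x) plus Transcreener GDP mix added; fluorescence polarization (620/688 nm) read before and after 90 min at 30 °C.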
An asterisk follows results filed as active; ! = a repeat was not active; [ ] = another dose, or the depositor's remark. Compounds with a hit are over-represented: about 0.08% of the library has one in this group of screens. Unless noted, calls follow the shape of the dose curve; as a rule, active = well fitted curve in the direction sought with a large enough effect; inconclusive = small, poorly fitted or top-dose-only effect, or another doubt; inactive = no such curve, though single readings can be large; an effect the other way counts as inactive or inconclusive. Potency is read from the fitted curve at half-maximal effect.

CCCC1(C)C(C#N)(C#N)C1(C#N)C#N was read as Eya2 phos inh -7% and RGS4 inh 9.5µM*.
`COc1ccc(-c2csc(N3CCN(C(=O)c4ccccc4)CC3)n2)cc1` gave Eya2 phos inh -4%, ERG Ets-DNA blk -4%, USP2a inh -8% and RGS4 inh 15%.
Screening CCCCC/C=C\C/C=C\C/C=C\C/C=C\CCCCCC(=O)O returned RGS4 inh 460%[56.9 µM].
`CC1(C)CCC2=C(O1)c1ccccc1C(=O)C2=O` gave Eya2 phos inh -23% and RGS4 inh 15µM*.
Screening Nc1ncnc2c1ncn2[C@@H]1O[C@H](COP(=O)(O)O)[C@@H](O)[C@H]1O returned Eya2 phos inh -4%, ERG Ets-DNA blk -15%, USP2a inh 1% and RGS4 inh inconclusive.
Screening COc1cccc(CNc2ccc3nc(-c4ccc(N)cc4)c(OC)n3n2)c1 returned RGS4 inh 38µM*!.
CCC(CC)NC(=O)COC(=O)c1cc(SC)ccc1Cl was read as Eya2 phos inh -7%, ERG Ets-DNA blk 13µM*, USP2a inh -2% and RGS4 inh -27%.
For N#C/C(=C\c1ccc(O)c(O)c1)C(=O)NCCc1ccccc1 the results were Eya2 phos inh 9%, ERG Ets-DNA blk 0%, USP2a inh 1% and RGS4 inh 19µM*!.
Cc1ccc(CNc2ncnc3[nH]ncc23)o1 was read as RGS4 inh 8%.
`N=c1c[n+](N2CCOCC2)[n-]o1` gave Eya2 phos inh 3%, ERG Ets-DNA blk -25%, USP2a inh 2% and RGS4 inh 19µM*!.
For CN1N/C(=C\c2ccccc2)N=C2C(=O)N(C)C(=O)N=C21 the results were RGS4 inh -33%.
Cc1cc2ccccc2n1CCNC(=O)C(C)(C)C was read as Eya2 phos inh -22%, ERG Ets-DNA blk 22µM*, USP2a inh 2% and RGS4 inh 8%.
`O=C(N/N=C\c1ccc(Sc2ccccn2)o1)c1cccc(Br)c1` gave Eya2 phos inh 3.2µM*, ERG Ets-DNA blk -11%, USP2a inh -2% and RGS4 inh -10%.
`C#CCOCCOCCOCCNc1nc(N2CCN(C(=O)CCCCCCCCCCNC(=O)[C@H](CCCCN)n3cc(C)nn3)CC2)nc(N2CCN(C(=O)CCCCCCCCCCNC(=O)[C@H](CCCN=C(N)N)n3cc(C[C@@H](C)CC)nn3)CC2)n1` gave Eya2 phos inh 22µM*, ERG Ets-DNA blk 9%, USP2a inh 11µM* and RGS4 inh inconclusive.
For CC(C)C[C@@H](C=O)NC(=O)[C@H](CC(C)C)NC(=O)[C@H](CC(C)C)NC(=O)OCc1ccccc1 the results were RGS4 inh inactive.
Nc1nc(N2CCN(Cc3ccccc3)CC2)n[nH]1 was read as Eya2 phos inh -1%, ERG Ets-DNA blk 35µM*, USP2a inh 6% and RGS4 inh 9%.
`COc1cc(CNc2ccc(O)cc2)cc(Br)c1OCc1ccccc1` gave Eya2 phos inh -13%, ERG Ets-DNA blk 40µM*, USP2a inh -3% and RGS4 inh -48%.
Screening Nc1ncnc2c1ncn2COC(CO)CO returned RGS4 inh 14%.
Screening CC(C)(C)c1ccc(OCCn2c(CCNC(=O)C3CCCCC3)nc3ccccc32)cc1 returned RGS4 inh -16%.
`Cc1cc2ccccc2n1CCNC(=O)c1ccc(Br)o1` gave Eya2 phos inh -4%, ERG Ets-DNA blk 32µM*, USP2a inh 1% and RGS4 inh -25%.

From PubChem BioAssay
